PubChem BioAssay AID743415 (Broad Institute, 2014)
Entries with a potency or affinity are not part of this list. Activity calls are given as the source filed them.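 How the source made its calls: active means compounds lowering Shn3 expression whose fitted half-maximal concentration is at most twice the top valid dose; inconclusive means flat partial decrease or an invalid curve fit; inactive means the rest.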

Experiment: reduction of endogenous Shn3 mRNA, dose response, qPCR, Clone20 cells, cherry-pick (AID 743415)
Settings: overnight; series mostly up to 35 µM

outcome, inactive:
COc1cccc(-n2c(C)nc3c(cnn3-c3ccc(Cl)cc3)c2=O)c1
COCOCCn1cc(CN2CCS(=O)(=O)N(Cc3ccc(-c4ccc(Cl)c(Cl)c4)cc3)C(C(C)C)C2=O)nn1 (stereo not given)
Cn1c(=O)c2c(nc(NCc3ccco3)n2CCc2ccccc2)n(C)c1=O
Cc1ccccc1OCCOC(=O)c1cc(S(=O)(=O)N2CCCCC2)ccc1N1CCOCC1
CCOC(=O)c1cn(CC(=O)Nc2cccc(Cl)c2C)nn1
CCN(CC)c1ccc(NC(=O)CN2C(=O)CSc3ncccc32)c(C)c1
Cc1ccc(-c2nc3ncccc3o2)cc1NC(=O)c1sc2ccccc2c1Cl
Cc1ccc([C@@H]2CC(=O)[C@@H]3CN(S(=O)(=O)c4ccccc4C)[C@H](c4ccc(Cl)cc4)C[C@@H]3N2S(=O)(=O)c2ccc(C)cc2)cc1
CCC(C)c1ccc(S(=O)(=O)N2CCN(C(=O)c3ccc(Cl)c(S(=O)(=O)N4CCOCC4)c3)CC2)cc1 (stereo not given)
Nc1ncnc2c1c(-c1ccc(Oc3ccccc3)cc1)cn2C1CCCC1
O=C(Nc1nc(-c2ccccc2)cs1)C1CCCCN1S(=O)(=O)c1ccccc1 (stereo not given)
CCOC(=O)c1oc2ccc(S(=O)(=O)n3nc(-c4ccc(OC)cc4)cc3N)cc2c1C
CN(CC(=O)Nc1ccccc1Cl)C(=O)c1cccc(S(=O)(=O)N2CCN(c3ccccc3)CC2)c1
CCCCN1CC(COCc2ccccc2)Oc2cccc(Oc3ccc(C(C)C)cc3)c2S1(=O)=O (stereo not given)
Cc1ccc2c(c1)nnn2C1CCN(S(=O)(=O)c2ccc(C(=O)N3C(C)CCCC3C)cc2)CC1 (stereo not given)
